PP5 inh – PP5 (human) phosphatase inhibition; P53041; inhibition, % at 6.7 µM; purified PP5c, OMFP substrate fluorescence; AID 1987; actives 0.18% (n = 320,000);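 active means inhibition above the campaign's mean inhibition across all tested compounds plus 3 SD, cut at about 9.5% in these data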
Target sequence (P53041 whole entry, looked up): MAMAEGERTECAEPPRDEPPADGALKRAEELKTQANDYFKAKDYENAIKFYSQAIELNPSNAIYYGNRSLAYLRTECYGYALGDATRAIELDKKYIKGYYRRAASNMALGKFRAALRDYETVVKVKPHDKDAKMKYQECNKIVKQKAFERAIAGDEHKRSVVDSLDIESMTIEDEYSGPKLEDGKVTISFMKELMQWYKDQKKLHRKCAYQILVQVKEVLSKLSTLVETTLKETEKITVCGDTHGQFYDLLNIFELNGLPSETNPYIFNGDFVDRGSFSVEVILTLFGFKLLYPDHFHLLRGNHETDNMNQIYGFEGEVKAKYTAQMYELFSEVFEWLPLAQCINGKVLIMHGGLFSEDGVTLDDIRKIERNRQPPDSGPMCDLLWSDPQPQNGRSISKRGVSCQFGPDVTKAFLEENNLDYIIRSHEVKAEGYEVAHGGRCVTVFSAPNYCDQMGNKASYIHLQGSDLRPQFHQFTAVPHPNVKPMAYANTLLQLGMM
PAFAH1B3 inh – inhibitors of human PAFAH1B3; Q15102; actives 0.28% (n = 340,000); inhibition, % at 3.39 µM; recombinant PAFAH1B3, FP-rhodamine probe, fluorescence polarization; AID 492972;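 active means inhibition above the screen-wide average of all tested compounds plus 3 SD, cut at about 25% in these data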
PAFAH2 FP inh – inhibitors of human PAFAH2; Q99487; recombinant PAFAH2, FP-rhodamine activity probe, fluorescence polarization; inhibition, % at 3.39 µM; actives 0.99% (n = 340,000);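 active means inhibition above the mean over all tested compounds plus 3 SD, cut at about 30% in these data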;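 further: inhibitors block probe labeling of enzyme so polarization drops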
PAFAH1B2 inh – blocks human PAF acetylhydrolase 1b catalytic subunit 2 | P68402 | actives 1.2% (n = 340,000) | inhibition, % at 3.39 µM | recombinant PAFAH1B2, FP-rhodamine activity probe, fluorescence polarization | AID 492953;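 active means inhibition above the mean of all tested compounds plus 3 SD, cut at about 24% in these data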
Target sequence (P68402 whole entry, looked up): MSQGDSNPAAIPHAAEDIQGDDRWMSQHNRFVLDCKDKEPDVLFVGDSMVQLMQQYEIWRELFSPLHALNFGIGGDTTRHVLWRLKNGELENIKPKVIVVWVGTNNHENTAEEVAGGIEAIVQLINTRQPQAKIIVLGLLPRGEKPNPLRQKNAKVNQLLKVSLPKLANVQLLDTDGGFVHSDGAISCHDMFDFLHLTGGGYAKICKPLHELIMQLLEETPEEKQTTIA
pPAFAH inh – inhibitors of human plasma PAF acetylhydrolase (pPAFAH). Q13093. actives 1.5% (n = 330,000). recombinant pPAFAH, FP-rhodamine probe fluorescence polarization. AID 463082. inhibition, % at 3.39 µM;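 active means inhibition above the mean inhibition across the screen plus 3 SD, cut at about 25% in these data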;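 further: inhibitors block binding of the rhodamine activity-based probe so polarization drops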
CTSL1 counter – counter-screen for PFM18AAP inhibitors: inhibitors of F. hepatica cathepsin L1; inhibition, % at 5.96 µM; AID 1906; recombinant F. hepatica cathepsin L1, Z-Leu-Arg-MCA fluorescence; actives 0.49% (n = 300,000);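 active means inhibition above the mean of all tested compounds plus 3 SD, set per screening campaign, cut at about 17% in these data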
PAFAH2 FP conf – PAFAH2 (human) inhibition, confirmed; shares compounds with PAFAH2 FP inh; inhibition, % at 3.39 µM; actives 65% (n = 2,300); recombinant PAFAH2, FP-rhodamine activity probe, fluorescence polarization;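 active means mean inhibition over three repeats above a set limit taken from the earlier primary screen, cut at about 30% in these data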;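 further: inhibitor blocks binding of rhodamine activity probe so polarization falls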
Large screens that a line does not name were inactive (follow-up assays come after a bar, where shown). Compounds with a hit are over-represented: about 3% of the library has one in this group of screens.

O=C(C1=C[C@H](c2ccc(C(F)(F)F)cc2)C[C@H](OCc2ccc(CO)cc2)O1)N1CCOCC1	none
O=[N+]([O-])c1ccc(O)c(N=Cc2sc3ccccc3c2O)c1	PAFAH2 FP inh 32.9 | PAFAH2 FP conf inactive
Cc1c(C(c2ccc(Br)cc2)c2c(C)n(C)n(-c3ccccc3)c2=O)c(=O)n(-c2ccccc2)n1C	PAFAH2 FP inh 37 | PAFAH2 FP conf inactive
CCOc1ccc(NC(=O)COC(=O)C2C3CC4OC(=O)C2C4C3)cc1 (configuration not stated)	PAFAH2 FP inh 47 | PAFAH2 FP conf 40
CC(=O)c1c(C)[nH]c(C(=O)OCC(=O)NCC(C)C)c1C	PAFAH2 FP inh 31 | PAFAH2 FP conf inactive
CN(C)S(=O)(=O)c1cccc(NC(=O)COC(=O)/C=C/c2ccc([N+](=O)[O-])cc2)c1	PAFAH2 FP inh 34 | PAFAH2 FP conf inactive
O=C(O)CC1S/C(=N/N=C/c2ccc(-c3ccc(Cl)cc3[N+](=O)[O-])o2)NC1=O (configuration not stated)	none
Cc1csc(CNc2ncnc3ccc(-c4cccc(Cl)c4)cc23)c1	none (no result: PP5 inh, CTSL1 counter)
Cn1cnnc1Sc1ccc(C(=O)OCC(=O)Nc2ccccc2)cc1[N+](=O)[O-]	PAFAH2 FP inh 59 | PAFAH2 FP conf 41
CC(/C=C1\SC(=S)N(NC(=O)c2ccc(C)cc2)C1=O)=C\c1ccccc1	none
COC(=O)C1=C(C)NC2=C(C(=O)c3ccccc32)C1c1cccc(OC)c1 (configuration not stated)	none
Cc1c(NS(=O)(=O)c2cccc(C(=O)NCc3ccccc3Cl)c2)c(=O)n(-c2ccccc2)n1C	none (no result: PP5 inh, pPAFAH inh, CTSL1 counter)
CC(OC(=O)CC1Sc2ccccc2NC1=O)C(=O)N(C)Cc1ccccc1 (configuration not stated)	none (no result: PP5 inh, pPAFAH inh, CTSL1 counter)
CCOC(=O)CCN(C(=O)Nc1ccccc1)C1CCCCC1	none (no result: PP5 inh, pPAFAH inh, CTSL1 counter)
CN(C)c1nc2c(c(N)nn2-c2ccc(Cl)cc2)c(=O)o1	PAFAH2 FP inh 47 | PAFAH2 FP conf 41
O=c1oc(-c2ccccc2)nc2sc3c(c12)CCCC3	PAFAH2 FP inh 49 | PAFAH2 FP conf 37
COc1cccc(/C=C/C(=O)OCC(=O)NC2CC2)c1	PAFAH2 FP inh 41 (no result: CTSL1 counter) | PAFAH2 FP conf 38
Cc1ccc(S(=O)(=O)N(C)C)cc1NC(=O)COC(=O)c1ccc2c(c1)OCCO2	PAFAH2 FP inh 64 | PAFAH2 FP conf 64
Cc1cc(C)c(S(=O)(=O)N2CCC(C(=O)NCc3ccncc3)CC2)c(C)c1	PAFAH2 FP inh 101.3 | PAFAH2 FP conf inactive
Nc1c(-c2ccc(Cl)cc2)cnc2c(-c3ccc(F)cc3)cnn12	none
O=C(COC(=O)c1ccccc1C(=O)c1ccc(Cl)c([N+](=O)[O-])c1)NC1CCCCCC1	PAFAH2 FP inh 61.9 | PAFAH2 FP conf 46.8
O=C(COC(=O)/C=C/c1ccc(F)cc1)NCc1cccs1	PAFAH2 FP inh 61.7 (no result: CTSL1 counter) | PAFAH2 FP conf 46.6
O=C1SCCN1N=Cc1ccc([N+](=O)[O-])o1	none (no result: PP5 inh, pPAFAH inh, CTSL1 counter)
COc1ccccc1CC(=O)NCc1ccc2c(c1)OCO2	none
CC(C)(C)OC(=O)N[C@H]1C=C[C@@H](OC(=O)CC(=O)OCC(F)(F)F)C1	none (no result: PP5 inh, CTSL1 counter)
COc1ccc(CNC(=O)CC23CC4CC(CC(C4)C2)C3)cc1	none
Cc1ccc(N2CCN(C(=O)CNS(=O)(=O)c3ccc(Br)s3)CC2C)cc1 (configuration not stated)	PAFAH2 FP inh 36 | PAFAH2 FP conf inactive
COc1ccc2oc(C(=O)OCC(=O)NC(C)(C#N)C3CC3)c(C)c2c1 (configuration not stated)	PAFAH2 FP inh 46.6 | PAFAH2 FP conf 40.6
CCC1(CCC(C)C)SC(N)=NC1=O (configuration not stated)	none (no result: PP5 inh, pPAFAH inh, CTSL1 counter)
COc1cccc(CNC(=O)CSc2nc3ccc(C)cc3[nH]2)c1	none
Cc1c(Cl)cnc(NC(=O)COC(=O)c2ccc3ncsc3c2)c1Cl	PAFAH2 FP inh 47 | PAFAH2 FP conf 36
CCc1ccc(NC(=O)COC(=O)CCc2nc3cc(S(=O)(=O)N(CC)CC)ccc3n2C)cc1	PAFAH2 FP inh 63 | PAFAH2 FP conf 75
COc1ccc(CCNC(=O)COC(=O)c2cccs2)cc1	PAFAH2 FP inh 44 (no result: PP5 inh, pPAFAH inh, CTSL1 counter) | PAFAH2 FP conf 34
Nn1c(SCC(=O)NC2CCCCC2)nnc1-c1ccccc1F	none (no result: CTSL1 counter)
COc1ccc(C(=O)OCC(=O)N2CCc3ccccc32)cc1S(=O)(=O)N1CCOCC1	PAFAH2 FP inh 67.8 (no result: PP5 inh, CTSL1 counter) | PAFAH2 FP conf 69.2
COc1cc(-c2c(NC(=O)c3ccco3)oc3ccccc3c2=O)cc(OC)c1OC	none
COC(=O)c1c(NC(=O)c2cccc(S(=O)(=O)N3CCN(C)CC3)c2)sc(C)c1C	PAFAH2 FP inh 30 | PAFAH2 FP conf inactive
COc1ccc(NC(=O)C2C3C=CC(O3)C2C(=O)O)cc1 (configuration not stated)	none
O=C(O/N=C1\CCS(=O)(=O)c2sccc21)c1c(F)cccc1F	none
O=C(O)c1ccc(N/N=C/c2cc3ccccc3nc2Cl)cc1	none
COc1cc(C)c(CN2CCN(CC(=O)Nc3ccccc3C(=O)NC3CC3)CC2)cc1OC	none (no result: CTSL1 counter)
COc1ccc(S(=O)(=O)N2CCOCC2)cc1NC(=O)COC(=O)c1ccc([N+](=O)[O-])s1	PAFAH2 FP inh 40 (no result: PP5 inh, CTSL1 counter) | PAFAH2 FP conf 40
CCN(C(=O)COC(=O)C(C)(C)Oc1ccc(Cl)cc1)c1c(N)n(Cc2ccccc2)c(=O)[nH]c1=O	none (no result: PP5 inh, pPAFAH inh, CTSL1 counter)
CC(NS(=O)(=O)c1ccc(Cl)c(Cl)c1)C(=O)OCC(=O)Nc1ccc2c(c1)OCO2 (configuration not stated)	PAFAH2 FP inh 31 | PAFAH2 FP conf inactive
O=c1oc(/C=C/c2ccccc2)nc2sc3c(c12)CCC3	PAFAH2 FP inh 66 | PAFAH2 FP conf 60
Cc1cc(C(=O)Cn2cnc3ccc(Cl)cc3c2=O)c(C)n1C1CC1	none (no result: PP5 inh, pPAFAH inh, CTSL1 counter)
O=c1c2ccccc2nc2n1-c1ccccc1CCC2	none
O=C(COC(=O)c1ccc(Cl)c([N+](=O)[O-])c1)NC1CCCC1	none
O=C(OCCCc1cc2ccccc2c(=O)o1)c1ccc2c(c1)OCO2	PAFAH2 FP inh 38 (no result: CTSL1 counter) | PAFAH2 FP conf inactive
O=C1CCC[C@@H]2[C@H]3CCC[N+]4([O-])CCC[C@@H](CN12)[C@@H]34 (some centres not stated)	none
Cc1ccc(NC(=O)Cc2nc(COC(=O)Cc3cccc(C(F)(F)F)c3)cs2)cc1	PAFAH2 FP inh 47 (no result: PP5 inh, pPAFAH inh, CTSL1 counter) | PAFAH2 FP conf inactive
COc1cc(C(=O)OCC(C)=O)ccc1OCc1c(C)noc1C	none (no result: PP5 inh, pPAFAH inh, CTSL1 counter)
O=C(COC(=O)/C=C/c1ccccc1)NCc1cccs1	PAFAH2 FP inh 60.6 (no result: CTSL1 counter) | PAFAH2 FP conf 47.5
O=C(O)/C=C/c1ccc([N+](=O)[O-])o1	none
